67 molecules from PubChem BioAssay AID588675 (Johns Hopkins Ion Channel Center, 2011) can be followed below.

Structures are written as SMILES. Among all 310,000 compounds or so, about 1,900 (0.61%) were called active. This is one part of a sample in which actives are shown more often than they occur.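 The calls were made as follows: active = plate-corrected calcium response at least 3 library SD above typical, normal starting fluorescence, not activating the receptor alone; inactive = the rest.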

The target of this test is Mas-related G-protein coupled receptor member X1 (Homo sapiens) (UniProt Q96LB2). The test can be described thus: allosteric enhancers of human MrgX1 signaling – HEK293 cells, Fluo-4 calcium flux, primary screen (AID 588675).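 Also: compound read alongside a low EC10 to EC30 dose of BAM8-22 agonist.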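 As to B-score: peak minus trough fluorescence over baseline measured at the second addition.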 The note with it: MrgX1-HEK293, Fluo-4 calcium flux, FDSS, at 10 µM; stronger effect = higher value. Background: Calcium flux is commonly read through the fluorescence of an indicator in the cells.
Sequence of Mas-related G-protein coupled receptor member X1 (Homo sapiens) (Q96LB2 whole entry, looked up): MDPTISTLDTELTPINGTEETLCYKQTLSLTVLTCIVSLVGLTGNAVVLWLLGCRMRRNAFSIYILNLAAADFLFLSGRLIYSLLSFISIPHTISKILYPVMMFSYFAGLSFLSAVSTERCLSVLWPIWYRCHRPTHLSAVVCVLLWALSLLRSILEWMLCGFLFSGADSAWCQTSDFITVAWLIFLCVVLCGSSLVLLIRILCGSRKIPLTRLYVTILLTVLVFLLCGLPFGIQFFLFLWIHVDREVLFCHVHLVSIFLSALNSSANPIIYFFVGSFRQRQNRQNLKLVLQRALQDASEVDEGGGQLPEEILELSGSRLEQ
On to `C=C(C)c1cccc(C(C)(C)NC(=O)NCCN(CC)CC)c1`, for which the B-score result was “inactive”. Turning to `COC(=O)c1c(NC(=O)CSc2nncs2)sc2c1CCCCC2`, the B-score result was “inactive”. With `Cc1c(C(=O)NCC2CCCO2)sc2nc(-c3ccccc3)cn12` (configuration not stated), the B-score entry was “inactive”. Under `Cc1nccn1CCC1CCCCN1C(=O)CCc1nnc(-c2ccsc2)o1` (configuration not stated) stands “inactive”.

Turning to `Cc1c(C(=O)N2CCCc3ccccc32)sc2nc(-c3ccccc3)cn12`, the B-score was 10.8 (active). With `Cc1c(Cl)cccc1NC(=S)N(Cc1ccccc1)Cc1cccnc1`, the B-score entry was “inactive”. Regarding `CC(C)(C)NC(=O)COC(=O)c1cc(Cl)ccc1[N+](=O)[O-]`, the B-score entry was “inactive”. As for `O=C1c2ccccc2C2=Nc3ccccc3SC(c3ccccc3F)C12` (configuration not stated), the B-score was 13.4 (active). For `S=C(NCCC1=CCCCC1)Nc1ccccc1`, the B-score entry was “inactive”. As for `O=C(NCC(=O)N1CCC2(CC1)NCCc1[nH]cnc12)c1ccc(Br)cc1`, the B-score entry is “inactive”.

In the case of `NC(=O)c1ccc(Nc2ccc3nonc3c2[N+](=O)[O-])cc1`, the B-score result was “inactive”. `Cc1nc2ccccc2cc1OCc1ccc(F)cc1`: the B-score was 11.8 (active). Regarding `COC(=O)[C@]1(S(=O)(=O)c2ccccc2)C[C@@H]2ON=C(c3ccc(OC)cc3)[C@@H]2C1`, the B-score result was “inactive”.

On to `CCOC(=O)c1cccc(NC(=O)C2CCN(c3ncnc4c3nc3n4CCCCC3)CC2)c1`, for which the B-score entry is “inactive”.

As for `COc1cccc(OC)c1C(=O)Nc1sc2c(c1C(N)=O)CCCC2`, the B-score result was “inactive”. Under `CC(C)Nc1nnc(SCC(=O)/C=C2\N(C)c3ccccc3C2(C)C)s1` stands “inactive”; under `CC(C(=O)N=Nc1c(O)n(C)c2ccc(Br)cc12)n1cnc2ccccc2c1=O` (configuration not stated), “inactive”. Turning to `O=C(NC(=S)NC1CCCCC1)c1ccc(Cl)cc1`, the B-score result is “inactive”. On to `COC(=O)c1c(NC(=O)COC(=O)[C@@H](NS(=O)(=O)c2ccccc2)C(C)C)sc2c1CCC2`, for which the B-score result was “inactive”. Regarding `CC1CCN(S(=O)(=O)c2ccc3[nH]c(=O)ccc3c2)CC1`, the B-score result is “inactive”.

Take `COC(=O)c1c(C)cc(O)c(C)c1O`: the B-score entry was “inactive”. Then `CCCCn1c(N)c(N(CCOC)C(=O)COc2c(C)cccc2C)c(=O)[nH]c1=O`, with “inactive”; and `Cc1cccc[n+]1CC(=O)c1ccccc1`, with “inactive”; and `O=C(COCc1cc(-c2ccc3c(c2)OCO3)on1)N1CCN(c2cccc(Cl)c2)CC1`, with “inactive”. For the molecule `Nc1nc(SC23CC4CC(CC(C4)C2)C3)ns1`, the B-score entry was “inactive”. As to `CC(C)C(=O)NCC(c1cccs1)S(=O)(=O)c1ccc(F)cc1` (configuration not stated), the B-score entry was “inactive”. In the case of `COc1cc(OC)nc(N/N=C(\c2ccccc2)c2ccncc2)n1`, the B-score is 9.14 (active). As for `C=CCOc1ccccc1NC(=O)CN1C(=O)CNC1=O`, the B-score entry was “inactive”. With `COc1ccc(-c2cc(C(F)(F)F)nc(S(C)(=O)=O)n2)cc1OC`, the B-score is 8.21 (active). With `C/C(=N\NS(=O)(=O)c1cccc([N+](=O)[O-])c1)c1cc2ccccc2o1`, the B-score is 8.87 (active). Then `COc1ccc(Nc2nc(=O)[nH]nc2C)cc1`, with “inactive”; and `O=C1c2ccccc2C(=O)C1c1ccccc1F`, with “inactive”. For the molecule `Cc1ccc(S(=O)(=O)N2CCC(C(=O)NCCC3=CCCCC3)CC2)cc1C`, the B-score entry was “inactive”. As for `CCCCNS(=O)(=O)c1ccc(S(=O)(=O)n2cnc3ccccc32)cc1`, the B-score entry is “inactive”. With `CC1CCC(CN2CCN=C2N(C)C)CC1` (configuration not stated), the B-score entry is “inactive”.

Turning to `CCn1c(C)nc2c1C(=O)c1ccccc1C2=O`, the B-score was 6.92 (active). As for `Cc1nn(C(=O)c2ccoc2C)c(N)c1-c1ccccc1`, the B-score is 15.4 (active).

As for `COc1ccc(Cl)cc1NC(=O)CCS(=O)(=O)c1ccc(Br)cc1`, the B-score entry was “inactive”.

As for `COc1ccccc1C(=O)NC(=S)NC12CC3CC(CC(C3)C1)C2`, the B-score result was “inactive”. In the case of `Cc1ccc(C2=N/C(=C\c3ccc(OS(=O)(=O)c4ccc(C)cc4)cc3)C(=O)O2)cc1`, the B-score result was “inactive”. As to `CCCCn1c(N)c(N(CCC(C)C)C(=O)CC2OC(=O)c3ccccc32)c(=O)[nH]c1=O` (configuration not stated), the B-score entry is “inactive”. Take `COCc1[nH][nH]c(=O)c1C=Nc1ccc(F)cc1F`: the B-score entry is “inactive”. As to `CCc1cc2c(=O)c(-c3nc4ccccc4n3C)c(CCCC(=O)O)oc2cc1OC(=O)C(C)(C)C`, the B-score result was “inactive”. With `O=C(CN1C(=O)NC2(CCCCC2)C1=O)NCCC1=CCCCC1`, the B-score result is “inactive”. Take `C/C(=N\NC(=O)c1ccoc1C)c1ccccc1O`: the B-score entry is “inactive”. For the molecule `O=C(CNC(=O)OCc1ccccc1)Oc1cc2oc(=O)cc(-c3ccccc3)c2cc1Cl`, the B-score result is “inactive”. Consider `COc1ccc(C(=O)CN2C(=O)NC3(CCc4ccccc43)C2=O)c(OC)c1` (configuration not stated), for which the B-score entry is “inactive”. Then `COc1ccccc1NC(=O)N1CCCC1C(=O)NCc1cccs1` (configuration not stated), with “inactive”; and `CN1/C(=C\C=C2\N=C(c3ccc(F)cc3)OC2=O)C(C)(C)c2ccccc21`, with 19.6 (active); and `CC(=O)Nc1cccc(OCC(=O)/C=C2\N(C)c3ccccc3C2(C)C)c1`, with 6.96 (active). As for `O=C1NC2(CCCCCC2)C(=O)N1CCS(=O)(=O)Oc1ccccc1`, the B-score result is “inactive”. Consider `O=C(Nc1ccccc1N1CCOCC1)c1csc2c1CCCC2`, for which the B-score was 12 (active). In the case of `COc1cccc(Oc2ccc(N)cc2)c1`, the B-score entry is “inactive”.

Take `COC(=O)C1=C(C)N(C)C(=S)NC1c1cc(OC)ccc1OC` (configuration not stated): the B-score entry is “inactive”.

As to `O=C(NC(Cc1ccccc1)C(=O)O)/C(=C\c1ccccc1)NC(=O)c1ccco1` (configuration not stated), the B-score entry was “inactive”. `CCOc1ccc(NC(=O)N2CCN(CC)CC2)cc1`: the B-score result was “inactive”. `CCC(C)c1ccc(O)c(/C=N/O)c1` (configuration not stated): the B-score was 6.88 (active). Then `O=C(Nc1sc2c(c1C(=O)O)CCC2)c1ccccc1F`, with “inactive”; and `Cc1cc(Nc2ccc(Br)cc2)nc2ccccc12`, with “inactive”.

`CCC1=NN2C(=N)/C(=C/c3cc(C)n(-c4ccccc4)c3C)C(=O)N=C2S1`: the B-score result was “inactive”. As to `COc1c(C(C)C)oc2cc3oc(=O)ccc3cc12`, the B-score was 9.1 (active). On to `CCN(CC(=O)NC1CCS(=O)(=O)C1)S(=O)(=O)c1ccccc1` (configuration not stated), for which the B-score result was “inactive”. Regarding `O=C1CCC([N+](=O)[O-])C(c2ccccc2Br)N1` (configuration not stated), the B-score was 8.17 (active). Then `Cc1cccc(NC(=O)C(C)SCc2ccccc2)c1` (configuration not stated), with “inactive”; and `C/C(=N\Nc1ncc(Cl)cc1Cl)c1ccc(S(=O)(=O)NCc2ccco2)cc1`, with “inactive”.

Take `CC(OC(=O)CNS(=O)(=O)/C=C/c1ccccc1)C(=O)Nc1ccc(S(=O)(=O)N2CCCC2)cc1` (configuration not stated): the B-score entry is “inactive”. For `CC1CCCC(C)N1/N=C/c1ccccc1OC(F)F` (configuration not stated), the B-score result was “inactive”.
